For 64 compounds, inhibition results are on record in PubChem BioAssay AID1850 (Southern Research Specialized Biocontainment Screening …, 2009).

Out of some 310,000 compounds screened, about 1,000 (0.32%) were called active. A selection follows. Results with a measured potency or affinity are listed apart. Unmarked numbers belong to inactive results. How the calls were made is not given here.

A short description of this assay: Inhibition of PhoP regulon, Salmonella typhi GFP reporter cells, confirmation, 4 h (AID 1850).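 Further: 0% = induced wells with vehicle and 100% = uninduced wells.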 The settings on record: Salmonella Typhi PhoP-promoter GFP reporter, fluorescence, at 50 µM, stronger effect = higher value.
In the case of `CSc1ccccc1NC(=O)CN(C)C(=O)CCc1c[nH]c2ccccc12`, the inhibition is 2.89%. With `CC(C)(C)c1ccc(OCCON2C(=O)CCC2=O)c(Cl)c1` the figure was 10.3%; with `CNCCCOc1ccc(Cl)cc1C(C)(C)C`, 18.7%; with `CCCCNC(=O)c1cccc(NC(=O)C(=O)c2ccccc2NC(C)=O)c1`, 0.04%. As for `COc1ccc(-c2csc(N=C(N)N)n2)cc1`, the inhibition is 4.34%. In the case of `Cc1ccc(-c2csc(N=C(N)N)n2)cc1`, the inhibition is 3.62%. With `O=C(N1CCOCC1)N1CCN(S(=O)(=O)N2CCCCC2)CC1` the figure was 5.81%; with `COc1ccc(NC2CCCN(C(=O)C3=NN(C)C(=O)CC3)C2)cc1OC` (centres undefined), -1.12%; with `Cc1cccc(N2CCN(Cc3nc(-c4cccc(Cl)c4)oc3C)CC2)n1`, -3.9%. Turning to `Oc1[nH]c2ccc(Br)cc2c1N=Nc1ccc(F)cc1`, the inhibition was -81.9%. Take `Cc1cc(=O)c2cc(Br)ccc2[nH]1`: the inhibition is 6.88%. For the compound `O=C(NCC1CCCO1)c1onc(CSc2ccc(F)c(F)c2)c1C(=O)O` (centres undefined), the inhibition is 1.53%. With `C=CCNC(=O)CN1CCC(c2nc3cc(C)c(C)cc3[nH]2)CC1` the figure was 2.77%; with `O=[N+]([O-])c1ccc(/C=N/N2CCCCC2)cc1`, 2.58%; with `CCOc1ccc(-c2c(C(=O)N/N=C/c3ccc(OC)cc3)nnn2-c2nonc2N)cc1`, -14%.

For `O=C(Cc1ccc(Cl)cc1)Nc1ccc(S(=O)(=O)Nc2cnc3ccccc3n2)cc1`, the inhibition is -6.63%. In the case of `CC1CCCCC1NC(=O)c1ccc(NS(=O)(=O)c2ccc3[nH]c(=O)[nH]c3c2)cc1` (centres undefined), the inhibition is 0.81%. For `Cc1ccc(NC(=O)c2cc([N+](=O)[O-])ccc2Cl)c(O)c1`, the inhibition was 4.62%.

Regarding `CC(=O)Oc1c(C)cc(Cl)cc1C(=O)Nc1ccc([N+](=O)[O-])cc1Cl`, the inhibition was 3.87%. On to `CC[C@H](C)Cc1cn([C@@H](CCCCN)C(=O)NCCCCCCCCCCC(=O)N2CCNCC2)nn1`, for which the inhibition is 1.01%. With `CCOC(=O)N1CCN(C(=O)c2cc(COc3ccc4ncccc4c3)on2)CC1` the figure was -2.35%; with `CCc1ccc(CNCCc2ccccc2F)cc1`, 19.3%. With `CCc1ccc(CNCCc2ccc(F)cc2)cc1` the figure was 7.65%; with `COc1cccc(CNCCc2ccccc2)c1OC`, 15.4%; with `Fc1ccc(CCNCc2cccc(Cl)c2)cc1`, -1.17%. Turning to `COc1cc(OC)c(OC)cc1CNCCc1ccc(F)cc1`, the inhibition was 1.12%.

`COc1cc(OC)c(OC)cc1CNCCc1cccc(F)c1`: the inhibition is 3.05%.

As to `COc1cccc(CNCCc2cccc(F)c2)c1OC`, the inhibition is 6.94%.

Regarding `Fc1ccc(CNCCc2ccccc2F)cc1`, the inhibition was 20.1%. Take `CCN(c1ccccc1)S(=O)(=O)c1csc(C(N)=O)c1`: the inhibition is 1.57%. On to `O=C(CS(=O)(=O)c1ccc(Cl)cc1)Nc1nnc(-c2cccs2)o1`, for which the inhibition was -4.66%. With `CC(C)C(NC(=O)/C=C/c1cccc([N+](=O)[O-])c1)C(C)C` the figure was -9.13%; with `CCOC(=O)N1CCC(NC(=O)c2cnn3c(C(F)(F)F)cc(-c4cccc(OC)c4)nc23)CC1`, -1%; with `COc1ccccc1S(=O)(=O)CC(O)COc1ccccc1Cl` (centres undefined), -5.18%. `CN(CCc1ccccn1)C(=O)Nc1ccc(F)cc1`: the inhibition is -7.13%.

As for `COc1ccc(-c2ccc(CCC(=O)O)n2NC(=O)c2cccs2)cc1`, the inhibition was -5.76%. Consider `CN(CC(=O)Nc1ccccc1Cl)C(=O)COC(=O)c1cc([N+](=O)[O-])ccc1N1CCOCC1`, for which the inhibition was -1.8%.

In the case of `Brc1ccc(CNCc2cccs2)cc1`, the inhibition is -4.52%. With `Fc1ccc(CNCCc2ccccc2)cc1` the figure was 14.4%; with `Fc1ccc(CNCc2ccccc2Cl)cc1`, 10.6%. In the case of `c1csc(CNCc2ccncc2)c1`, the inhibition is 1.76%. For `O=C(COc1ccc(Br)cc1)N1CCN(Cc2c[nH]c3ccccc23)CC1`, the inhibition was 1.07%. With `O=C(NCc1ccco1)/C(=C\c1ccco1)NC(=O)c1ccco1` the figure was -9.29%; with `CC1=NN(c2ccc([N+](=O)[O-])cc2)C(c2ccccc2)C1` (centres undefined), -7.1%. For `CC1(C)CC(=O)C2=C(C1)NC(=O)CC2c1cc(F)ccc1F` (centres undefined), the inhibition was 8.24%. With `CC1(C)C2CCC1(CS(=O)(=O)N1CCN(c3ccc(F)cc3)CC1)C(=O)C2` (centres undefined) the figure was -7.85%; with `COc1ccc(S(=O)(=O)NC(C)C(=O)NCc2cccnc2)cc1Cl` (centres undefined), -1.39%; with `Cc1ccc2c(c1)[C@@H]1CN(C)CC[C@@H]1N2S(=O)(=O)c1ccc([N+](=O)[O-])cc1`, 0.95%. With `Cc1ccc2c(c1)C1CN(C)CCC1N2S(=O)(=O)c1ccccc1` (centres undefined) the figure was 4.23%; with `CN(C)c1cc[n+](CC(=O)c2ccc(OC(F)F)cc2)cc1`, 19.8%. For `COc1ccc(CNC(=O)c2cc(COc3c(F)cccc3F)on2)cc1OC`, the inhibition is -2.31%. With `O=C(O)CCc1ccc(-c2ccc(Br)cc2)n1-c1cccc(O)c1` the figure was -2.3%.

As for `CCCCCOC(=O)CSc1nc2c(c(=O)[nH]c(=O)n2C)n1CCc1ccccc1`, the inhibition is 2.47%. `COCc1c(C(=O)OCC(=O)N2c3ccccc3CC2C)oc2ccccc12` (centres undefined): the inhibition was -3.75%. With `CC(C)C(CCNCc1ccccn1)c1ccc(Cl)cc1` (centres undefined) the figure was -0.74%; with `CC(C)CCC(CCNCc1ccccn1)c1ccc2c(c1)OCO2` (centres undefined), 21.8%; with `CC(=O)n1cc([C@H]2C=C(C(N)=O)O[C@@H](OCc3ccc(CO)cc3)C2)c2ccccc21`, 2.45%. With `CCCOC(=O)C[N+](C)(C)CCOC1CC2CCC1(C)C2(C)C` (centres undefined) the figure was -4.95%; with `CCCCOC(=O)C[N+](C)(C)CCOC1CC2CCC1(C)C2(C)C` (centres undefined), -1.52%. With `Cc1ccc(Nc2ccc([N+](=O)[O-])ccc2=O)cc1` the figure was -3.8%; with `Cc1cccc(C(=O)NCC(=O)N2CCN(c3ccc(Cl)cc3)CC2)c1`, 4.53%. As to `Cc1cc(C)nc(NCCO)n1`, the inhibition was 1.84%.

Regarding `Fc1ccccc1Sc1ccccc1CNC1=NCCN1`, the inhibition is 2.16%. With `Fc1ccc(Sc2ccccc2CNC2=NCCN2)cc1`, the inhibition is -8.62%.

By inhibition is commonly meant the change of the read-out against control, counted positive when it falls.
